This assay relates to MDA-MB-468. Kind of assay: phospho-S6 immunofluorescence (DAPI-normalised), per-plate z-score; higher = higher phospho-S6 signal (less pathway suppression). Particulars: 24 h. The procedure:
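GPCR-targeted compound library (MedChemExpress HY-L006) tested on MDA-MB-468 PTEN-null TNBC cells in 384-well plates at 0.1, 1 or 10 uM, combined with vehicle, GDC0941 450 nM or lapatinib 1 uM, for 24 h. Phospho-S6 (S240/244) immunofluorescence normalised to DAPI and expressed as a per-plate z-score; values are the mean of biological triplicates.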

Counter-ions that a name gives are not always drawn.

`Cc1c(C(=O)c2cccc3ccccc23)c2cccc3c2n1[C@H](CN1CCOCC1)CO3` [WIN 55,212-2 (Mesylate)] (compound 10 µM): the “phospho-S6 immunofluorescence (z-score)” value was -2.24 (co-treatment: GDC0941 450 nM), -0.84 (co-treatment: lapatinib 1 uM) and -3.25 (co-treatment: vehicle).

Turning to `Cc1ncc(CN2CC=C(c3ccccc3)CC2)c(N)n1` [Ro 10-5824 (dihydrochloride)] (compound 10 µM), the “phospho-S6 immunofluorescence (z-score)” value runs as follows: (co-treatment: GDC0941 450 nM) -1.36; (co-treatment: lapatinib 1 uM) -1.65; (co-treatment: vehicle) 0.42.

As to `CN1CCC(C(=O)c2cccc(NC(=O)c3c(F)cc(F)cc3F)n2)CC1` [Lasmiditan (hydrochloride)] (compound 10 µM), the “phospho-S6 immunofluorescence (z-score)” value runs as follows: (co-treatment: GDC0941 450 nM) -2.08; (co-treatment: lapatinib 1 uM) -3.95; (co-treatment: vehicle) -0.09.

Regarding `CN1CCC(c2c[nH]c3ccc(O)cc23)CC1` (compound 10 µM), the “phospho-S6 immunofluorescence (z-score)” value turned out to be 0.22 (co-treatment: GDC0941 450 nM), 0.55 (co-treatment: lapatinib 1 uM) and 0.06 (co-treatment: vehicle).

With `C[N+]1(C)[C@@H]2C[C@@H](OC(=O)[C@H](CO)c3ccccc3)C[C@H]1[C@@H]1O[C@@H]12` [Methscopolamine (bromide)] (compound 10 µM), the “phospho-S6 immunofluorescence (z-score)” value reads like this: (co-treatment: GDC0941 450 nM) 0.05; (co-treatment: lapatinib 1 uM) 0.43; (co-treatment: vehicle) 0.6.

In the case of `Cc1cccc(C(C)c2c[nH]cn2)c1C` (configuration not stated) [Medetomidine (hydrochloride)] (compound 10 µM), the “phospho-S6 immunofluorescence (z-score)” value reads like this: (co-treatment: GDC0941 450 nM) 0.08; (co-treatment: lapatinib 1 uM) 0.79; (co-treatment: vehicle) 0.41.

As to `CN1CCC2=C(C1)c1ccccc1Cc1ccccc12` [Setiptiline] (compound 10 µM), the “phospho-S6 immunofluorescence (z-score)” value runs as follows: (co-treatment: GDC0941 450 nM) -0.28; (co-treatment: lapatinib 1 uM) -1.52; (co-treatment: vehicle) -0.24.

For `Cc1cccc([C@H](C)c2c[nH]cn2)c1C` [Dexmedetomidine (hydrochloride)] (compound 10 µM), the “phospho-S6 immunofluorescence (z-score)” value is, setting by setting: (co-treatment: GDC0941 450 nM) 0.32; (co-treatment: lapatinib 1 uM) 0.38; (co-treatment: vehicle) 1.08.

`Cc1ccc2c(c1)C1(CCN(CCc3nc(-c4ccccc4)oc3C)CC1)OC(=O)N2` (compound 10 µM): the “phospho-S6 immunofluorescence (z-score)” value stood at 0.56 (co-treatment: GDC0941 450 nM), 0.85 (co-treatment: lapatinib 1 uM) and 0.89 (co-treatment: vehicle).

The values are drawn from the supplement of paper PMC7411640.
